Read-out in experiment [1]: Interleukin-8 (IL8), CXCL8 (gene 3576)
The experiment is described as follows: BSK_3C_IL8: BioMAP Diversity Plus: 3C Assay for Interleukin-8 (IL8) Biomarker Activity (AID 2283020). The conditions noted are these: primary human endothelial cells (HUVEC); actives raise or lower the signal. The method, boiled down: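 ELISA read-out of IL-8 from human umbilical vein endothelium, measured 24 h after chemical dosing. Activity is expressed relative to DMSO negative control, with both increases and decreases fitted.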

Read-out in experiment [2]: Monokine induced gamma interferon (MIG), CXCL9 (gene 4283)
In words: BSK_3C_MIG: BioMAP Diversity Plus: 3C Assay for Monokine induced gamma interferon (MIG) Biomarker Activity (AID 2283021). The conditions noted are these: primary human endothelial cells (HUVEC); actives raise or lower the signal. The method, boiled down: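 Read-out is ELISA detection of MIG on human umbilical vein endothelial cells, taken 24 h after dosing. Gain or loss of signal was scored relative to DMSO controls using bidirectional curve fitting.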

The target of experiment [3] is human Vitamin D Receptor (VDR), VDR (gene 7421) (UniProt P11473). In words: ATG_VDR_TRANS: Attagene TRANS-FACTORIAL HepG2 Assay for human Vitamin D Receptor (VDR) (AID 2283022; active = hit-call score of the fitted dose curve at least 0.9, where 1 is the maximum). The method, boiled down:
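HepG2 cells were transiently transfected with GAL4-UAS reporter units and a chimeric VDR-Gal4 construct, then dosed for 24 hours. Reporter mRNA was quantified by RT-PCR, fluorescent labeling, HpaI digestion and capillary electrophoresis; gain of signal analysed vs DMSO.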

The nature of experiment [4]: BSK_3C_SRB: Viability Assessment in the BioMAP Diversity Plus: 3C Assay (AID 2283023).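 Also: fitted both ways against DMSO so a hit may be signal rise or drop.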 The settings on record: primary human endothelial cells (HUVEC). The procedure, abridged:
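Human umbilical vein endothelial cells in the 3C system, treated 24 h. Total protein measured by 0.1% sulforhodamine B staining after 10% TCA fixation, read at 560 nm; bidirectional fit versus DMSO.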

Read-out in experiment [5]: Matrix Metallopeptidase 1 (MMP1), MMP1 (gene 4312)
The experiment is described as follows: BSK_BE3C_MMP1: BioMAP Diversity Plus: BE3C Assay for Matrix Metallopeptidase 1 (MMP1) Biomarker Activity (AID 2283024). The settings on record: primary human bronchial epithelial cells; actives raise or lower the signal. The procedure, abridged:
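Human bronchial epithelial cells (BE3C system) exposed to compound for 24 h; MMP1 then quantified by ELISA. Activity was fitted in both directions relative to DMSO.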

Read-out in experiment [6]: Pselectin, SELP (gene 6403)
The experiment is described as follows: BSK_4H_Pselectin: BioMAP Diversity Plus: 4H Assay for Pselectin Biomarker Activity (AID 2283026). The settings on record: primary human endothelial cells (HUVEC); actives raise or lower the signal. The method, boiled down:
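ELISA read-out of P-selectin on human umbilical vein endothelium after 24 h of dosing. Values derive from bidirectional fitting relative to DMSO. Parallel SRB protein staining flagged overt cytotoxicity.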

Experiment [7] can be described thus: BSK_4H_SRB: Viability Assessment in the BioMAP Diversity Plus: 4H Assay (AID 2283027).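 Also: cells exposed to compound for 24 h before staining.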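 As to AC50: curves fitted both ways versus DMSO so AC50 may be loss or gain.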 The settings on record: primary human endothelial cells (HUVEC). The method, boiled down:
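Human umbilical vein endothelial cells, 24 h after chemical dosing; total protein measured by 0.1% sulforhodamine B staining after 10% TCA fixation, read at 560 nm. Bidirectional fitting against DMSO.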

Experiment [8] is described as follows: BSK_BE3C_SRB: Viability Assessment in the BioMAP Diversity Plus: BE3C Assay (AID 2283028). The settings on record: primary human bronchial epithelial cells. The procedure, abridged:
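Human bronchial epithelial primary cells in confluent culture, 24 h after chemical dosing; total protein by 0.1% SRB staining after 10% TCA fixation, read at 560 nm. Bidirectional fitting versus DMSO baseline.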

Read-out in experiment [9]: Urokinase-type plasminogen activator receptor (uPAR), PLAUR (gene 5329)
In words: BSK_4H_uPAR: BioMAP Diversity Plus: 4H Assay for Urokinase-type plasminogen activator receptor (uPAR) Biomarker Activity (AID 2283030). The settings on record: primary human endothelial cells (HUVEC); actives raise or lower the signal. The method, boiled down: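 Human umbilical vein endothelial cells in the 4H system, 24 h after chemical dosing. Cell-surface uPAR measured by ELISA, fitted in both directions versus DMSO; cytotoxicity checked by SRB total protein in parallel cultures.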

Read-out in experiment [10]: Vascular endothelial growth factor receptor 2 (Homo sapiens) (UniProt P35968)
The experiment is described as follows: BSK_4H_VEGFRII: BioMAP Diversity Plus: 4H Assay for Vascular endothelial growth factor receptor 2 (VEGFR2) Biomarker Activity (AID 2283031).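 As to AC50: cell-surface VEGFR2 protein level quantified by ELISA.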 The conditions noted are these: primary human endothelial cells (HUVEC); actives raise or lower the signal. The procedure, abridged:
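Primary human umbilical vein endothelial cells (4H system), 24 h exposure; cell-surface VEGFR2 measured by ELISA. Bidirectional fitting versus DMSO; cytotoxicity checked in parallel by SRB total-protein staining.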

Read-out in experiment [11]: Human Leukocyte Antigen - DR isotype (HLADR), HLA-DRA (gene 3122)
In words: BSK_BE3C_HLADR: BioMAP Diversity Plus: BE3C Assay for Human Leukocyte Antigen - DR isotype (HLADR) Biomarker Activity (AID 2283032). The conditions noted are these: primary human bronchial epithelial cells; actives raise or lower the signal. The method, boiled down: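 ELISA read-out of HLA-DR on human lung bronchial epithelial primary cells, measured 24 h post-dosing. Both increases and decreases were scored relative to DMSO vehicle.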

Read-out in experiment [12]: Vascular cell adhesion molecule 1 (VCAM1), VCAM1 (gene 7412)
The experiment is described as follows: BSK_4H_VCAM1: BioMAP Diversity Plus: 4H Assay for Vascular cell adhesion molecule 1 (VCAM1) Biomarker Activity (AID 2283033).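 As to outcome: cell-surface VCAM-1 protein measured by ELISA.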 The conditions noted are these: primary human endothelial cells (HUVEC); actives raise or lower the signal. The procedure, abridged: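 ELISA read-out of VCAM-1 on human umbilical vein endothelium 24 hours after chemical dosing; gain or loss of signal was fitted relative to DMSO, with sulforhodamine B staining of parallel cultures flagging overt cytotoxicity.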

Read-out in experiment [13]: Interferon-gamma inducible Protein 10 (IP10), CXCL10 (gene 3627)
In words: BSK_BE3C_IP10: BioMAP Diversity Plus: BE3C Assay for Interferon-gamma inducible Protein 10 (IP10) Biomarker Activity (AID 2283034). The conditions noted are these: primary human bronchial epithelial cells; actives raise or lower the signal. The procedure, abridged: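 Chemical is dosed onto human lung bronchial epithelial primary cells, cultures are incubated 24 h, and IP-10 is then quantified by ELISA. Gain or loss of signal is fitted in both directions relative to DMSO.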

Read-out in experiment [14]: Monokine induced gamma interferon (MIG), CXCL9 (gene 4283)
In words: BSK_BE3C_MIG: BioMAP Diversity Plus: BE3C Assay for Monokine induced gamma interferon (MIG) Biomarker Activity (AID 2283035). The settings on record: primary human bronchial epithelial cells; actives raise or lower the signal. The procedure, abridged: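 Primary human bronchial epithelial cells treated for 24 h; MIG levels measured by ELISA, fitted bidirectionally versus DMSO. Parallel SRB total-protein staining assessed cytotoxicity.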

Read-out in experiment [15]: Plasminogen activator inhibitor-1 (PAI1), SERPINE1 (gene 5054)
In words: BSK_BE3C_PAI1: BioMAP Diversity Plus: BE3C Assay for Plasminogen activator inhibitor-1 (PAI1) Biomarker Activity (AID 2283037). The settings on record: primary human bronchial epithelial cells; actives raise or lower the signal. The procedure, abridged:
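Primary human lung bronchial epithelial cells; chemical dosing; 24 h; PAI-1 measured by ELISA; bidirectional fit referenced to DMSO as negative control.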

Read-out in experiment [16]: urokinase plasminogen activator (uPA), PLAU (gene 5328)
In words: BSK_BE3C_uPA: BioMAP Diversity Plus: BE3C Assay for urokinase plasminogen activator (uPA) Biomarker Activity (AID 2283038).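 Also: uPA protein level quantified by ELISA in cell cultures; uPA read one day after compound addition.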 The settings on record: primary human bronchial epithelial cells; actives raise or lower the signal. The procedure, abridged:
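Primary human bronchial epithelial cells, uPA measured by ELISA 24 h after dosing. Bidirectional change relative to DMSO; cytotoxicity checked in parallel cultures by sulforhodamine B total-protein staining.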

Read-out in experiment [17]: Thrombomodulin, THBD (gene 7056)
The experiment is described as follows: BSK_3C_Thrombomodulin: BioMAP Diversity Plus: 3C Assay for Thrombomodulin Biomarker Activity (AID 2283029). The conditions noted are these: primary human endothelial cells (HUVEC); actives raise or lower the signal. The procedure, abridged:
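Read-out is ELISA of thrombomodulin on human umbilical vein endothelium 24 h after chemical dosing. Gain or loss of signal is scored relative to DMSO. Overt cytotoxicity is checked in parallel cultures by sulforhodamine B staining.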

A short description of experiment [18]: BSK_3C_Vis: BioMAP Diversity Plus: 3C Assay for Morphology Visualization (AID 2283025).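 Also: light microscopy image of cell morphology used as background control; fitted both ways so gain or loss versus DMSO counts.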 The conditions noted are these: primary human endothelial cells (HUVEC). The method, boiled down: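 Chemicals were added to primary human umbilical vein endothelium, cells were incubated 24 h, and morphology was then visualized by light microscopy. Gain or loss of signal was fitted bidirectionally relative to DMSO.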

Read-out in experiment [19]: Transforming growth factor beta 1 (TGFb1), TGFB1 (gene 7040)
The experiment is described as follows: BSK_BE3C_TGFb1: BioMAP Diversity Plus: BE3C Assay for Transforming growth factor beta 1 (TGFb1) Biomarker Activity (AID 2283036;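 also: TGF-b1 protein level measured by ELISA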). The conditions noted are these: primary human bronchial epithelial cells; actives raise or lower the signal. The procedure, abridged:
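Primary human lung bronchial epithelial cells; compound exposure 24 h; TGF-b1 by ELISA; bidirectional fit, DMSO baseline. Parallel SRB total-protein staining for cytotoxicity.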

Read-out in experiment [20]: Urokinase-type plasminogen activator receptor (uPAR), PLAUR (gene 5329)
In words: BSK_BE3C_uPAR: BioMAP Diversity Plus: BE3C Assay for Urokinase-type plasminogen activator receptor (uPAR) Biomarker Activity (AID 2283039).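 Also: cells exposed to compound for one day before measurement.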 The conditions noted are these: primary human bronchial epithelial cells; actives raise or lower the signal. The procedure, abridged: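 Human bronchial epithelial primary cells; chemical exposure 24 h; uPAR by ELISA; bidirectional fit vs DMSO control.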

Each structure is given as a SMILES string. Where “and” joins values, the source holds several entries; their conditions need not be identical. Identical values can stand only once. Inconclusive results are not listed. Some structures have more than one record in an assay (separate samples or runs), and their calls can disagree. Calls of active or inactive are those of the source. The calls were made as follows, unless noted: active = hit-call score of the fitted dose curve at least 0.9, where 1 is the maximum; inactive = score below 0.9.

Chain of human Vitamin D Receptor (VDR), VDR (gene 7421) (P11473 whole entry, looked up, the tested form may be a part): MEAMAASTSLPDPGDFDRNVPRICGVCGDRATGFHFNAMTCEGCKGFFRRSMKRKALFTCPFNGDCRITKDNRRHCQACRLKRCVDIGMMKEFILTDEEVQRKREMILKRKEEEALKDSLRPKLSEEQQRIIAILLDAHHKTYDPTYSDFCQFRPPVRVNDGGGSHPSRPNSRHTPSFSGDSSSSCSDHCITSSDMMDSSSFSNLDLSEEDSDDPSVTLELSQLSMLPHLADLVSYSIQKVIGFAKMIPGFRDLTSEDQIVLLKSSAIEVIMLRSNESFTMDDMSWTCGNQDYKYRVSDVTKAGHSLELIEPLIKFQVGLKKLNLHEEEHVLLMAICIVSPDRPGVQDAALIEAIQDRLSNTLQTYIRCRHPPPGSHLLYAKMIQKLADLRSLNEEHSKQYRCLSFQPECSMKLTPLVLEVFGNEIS

One may read the AC50 as the concentration giving half of the maximal activity seen. Take `Cc1ccc(S(=O)(=O)OCC(F)(F)C(F)(F)C(F)(F)C(F)(F)C(F)(F)C(F)F)cc1`: the outcome in experiment [1], in experiment [2], in experiment [3], in [5], in experiment [6] and in experiment [7] was inactive. Moreover, the outcome in [8], in experiment [9], in [10], in [11], in experiment [12] and in experiment [13] was inactive. Besides, the result in experiment [14], in experiment [15] and in [16] was inactive. The AC50 in experiment [4] is 45.5 µM (active) and 38.1 µM (active); in experiment [5] it was 18.2 µM (active); in [9], 46 µM (active).

Turning to `O=S(=O)(OCCOC(F)(F)F)C(F)(F)F`, the result in experiment [1], in experiment [2], in [3], in [4], in [5] and in [6] was inactive. In addition, the result in experiment [7], in experiment [8], in experiment [17], in [9], in [10] and in [11] was inactive. Also, the outcome in experiment [12], in experiment [13], in experiment [14] and in experiment [15] was inactive.

For the molecule `CO[Si](OC)(c1ccccc1)c1ccccc1`, the AC50 in experiment [1] is 20 µM (active); in experiment [4], 36.9 µM (active); in [18], 37.4 µM (active); in experiment [13], 26.6 µM (active). Moreover, the result in [2], in [3], in experiment [5], in experiment [6], in experiment [7] and in experiment [8] was inactive. For the same molecule, the outcome in experiment [17], in experiment [9], in experiment [10], in experiment [11], in [12] and in experiment [14] was inactive. Further, the result in experiment [19] and in [15] was inactive.

In the case of `FC(F)(F)C(F)(F)C(F)(F)N(C(F)(F)C(F)(F)C(F)(F)F)C(F)(F)C(F)(F)C(F)(F)F`, the result in experiment [1], in [2], in experiment [3], in experiment [4], in experiment [5] and in [6] was inactive. Moreover, the result in [7], in experiment [8], in experiment [17], in experiment [9], in experiment [10] and in experiment [11] was inactive. Moreover, the outcome in experiment [12], in [13], in [14], in experiment [15] and in experiment [16] was inactive.

Regarding `CC(C)(C)C(=O)CC(=O)C(F)(F)C(F)(F)C(F)(F)F`, the outcome in [1], in experiment [2], in [3], in experiment [4], in [5] and in experiment [6] was inactive. Also, the outcome in experiment [7], in [8], in [9], in [10], in experiment [11] and in experiment [12] was inactive. Besides, the result in experiment [14], in experiment [15] and in experiment [16] was inactive. For the same molecule, the AC50 in experiment [4] was 48.3 µM (active); in experiment [6], 5.95 µM (active).

Take `CCc1ccc(C(c2ccc(CC)cc2)C(Cl)Cl)cc1`: the AC50 was 11.6 µM (active) in experiment [1]; 12.5 µM (active) in [4]; 7.64 µM (active) in experiment [5]; 13 µM (active) in experiment [18]; 15 µM (active) in [7]; 32.3 µM (active) in [9]. Further, the AC50 is 13.1 µM (active) in experiment [10], 13.6 µM (active) in [11], 28.5 µM (active) in [12] and 20 µM (active) in experiment [15]. For the same molecule, the result in [2], in [3], in experiment [6], in [8], in [14] and in experiment [19] was inactive. In addition, the result in [16] and in experiment [20] was inactive.

Source of the values: PubChem BioAssay (EPA / NIEHS).
